Measured values from PubChem BioAssay AID485341 (National Center for Advancing Translational Sciences (NCATS), 2010).
Screen size: about 330,000 compounds; about 1,700 (0.52%) were called active. A call without a number means that no potency is given here. The call rests on the fitted dose curve; in most records, active means well fitted inhibition curve with a large enough effect; inconclusive means small, poorly fitted or top-dose-only effect; inactive means no such curve, though single readings can be large or run the other way. Only a selection was taken, and actives are over-represented in it overall.

These molecules were tested against Beta-lactamase (Escherichia coli (strain K12)) (UniProt P00811) (assay: qHTS Inhibitors of AmpC Beta-Lactamase (assay without detergent)). Settings: AmpC nitrocefin hydrolysis, absorbance 480 nm, 0.0001% Triton; series mostly up to 57.1 µM.
Sequence of Beta-lactamase (Escherichia coli (strain K12)) (P00811 whole entry, looked up): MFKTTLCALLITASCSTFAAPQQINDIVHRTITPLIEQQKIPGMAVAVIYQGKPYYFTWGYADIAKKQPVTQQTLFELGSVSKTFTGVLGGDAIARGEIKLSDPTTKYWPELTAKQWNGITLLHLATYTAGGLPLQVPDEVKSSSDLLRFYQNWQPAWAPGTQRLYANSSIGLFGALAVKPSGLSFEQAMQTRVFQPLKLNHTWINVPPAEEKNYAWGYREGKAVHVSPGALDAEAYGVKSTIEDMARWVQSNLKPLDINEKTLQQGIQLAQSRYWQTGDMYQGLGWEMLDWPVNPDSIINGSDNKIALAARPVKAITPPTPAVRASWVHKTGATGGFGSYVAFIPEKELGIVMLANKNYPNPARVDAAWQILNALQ
Method: NIH Molecular Libraries Probe Production Network [MLPCN] NIH Chemical Genomics Center [NCGC] Assay Provider: Professor Brian Shoichet, UCSF Assay Overview: This aggregation profiling approach exploits the sensitivity of aggregate formation to detergent. Inhibition of b-lactamase is measured in the presence and absence of 0.01% Triton X-100. This particular assay had the prescence of 0.01% Triton X-100. See Pubchem assay "Promiscuous and Specific Inhibitors of AmpC Beta-Lactamase (assay without detergent)" for related screen. Compounds that inhibit only in the absence of detergent are considered likely promiscuous aggregators. A screen of 1,030 compounds was performed in Brian Shoichet's lab in 96-well format. AmpC activity was measured by following the absorbance at 480 nm. Nitrocefin is a chromogenic substrate: while nitrocefin is yellow (lmax 390 nm), the product of its hydrolysis is red (lmax 486 nm, 17,000 M-1). AmpC beta lactamase was provided by Shoichet Lab, UCSF.
Buffer: 20 mM phosphate buffer, pH 7.0 Triton X-100: No Detergent screen: 0.0001%, Detergent screen: 0.01%. Reagents/Controls: Buffer in columns 3 and 4 as negative control (no enzyme). 5.3 nM AmpC in columns 1, 2, 5-48. Titration of UCSF compound 9 control (from 10 mM, then 1:2) pin-transferred to column 2. Column 1 is neutral (100% activity). Assay Steps: Six uL of reagents were dispensed to 1536-well Greiner black clear bottom plates. Compounds and controls (23 nL) were transferred via Kalypsys PinTool. The plates were incubated for 15 min at room temperature, and then 2 uL of 800 uM solution of nitrocefin was added to start the reaction. The plates were immediately transferred to and read every 20 seconds for 4 min on ViewLux (Perkin-Elmer) High-throughput CCD imager using 480 nm absorbance protocol. During dispense, reagent bottles were kept submerged into 4 deg C water bath. Keywords: NIH Roadmap, MLSCN, MLI, MLSMR, qHTS, NCGC, AmpC Beta-Lactamase, Aggregation
Further: nearly all actives have a fitted effect of over 20% in size.
Potency means the concentration at half of the fitted maximal effect.

| SMILES | Potency |
| --- | --- |
| CC(C)CN(C(=O)COC(=O)c1ccc2ccccc2c1)c1c(N)n(Cc2ccccc2)c(=O)[nH]c1=O | inactive |
| CC(=O)N1C(=O)/C(=C2\SC(=S)N(NC(=O)c3ccc(O)cc3)C2=O)c2ccccc21 | 20 µM (active) |
| CC/C(C)=N/Nc1nc2sc3c(c2c(=O)[nH]1)CC(C)(C)OC3 | 1.12 µM (active) |
| O=S(=O)(c1ccc(SCc2ccccc2)nc1)N1CCCCCC1 | inactive |
| COc1ccc(-n2nnnc2SCC(=O)c2ccc(OC)c(OC)c2)cc1 | inactive |
| Cc1ccc(-c2csc3nnc(SCC(=O)NCc4ccco4)n23)cc1 | 0.316 µM (active) |
| CN(C)/C=N/c1cc(=O)n(C)c(=O)n1CC1CC1 | inactive |
| O=C1Cc2cc(S(=O)(=O)Nc3cccc(F)c3)ccc2N1 | inactive |
| Cc1ccccc1-c1nc(CS(=O)(=O)CC(=O)NC(C)c2ccccc2)c(C)o1 (stereo not drawn) | inactive |
| Cc1nc(SCC(=O)N2CC(=O)Nc3ccccc32)c2c(C)c(C)sc2n1 | inactive |
| O=C(NCc1ccc(Cl)cc1)C(=O)NCC1CCCN1S(=O)(=O)c1cccs1 (stereo not drawn) | 35.5 µM (active) |
| O=C(CN(c1cccc(Cl)c1)S(=O)(=O)c1ccccc1)NN=C1CCCC1 | inactive |
| CC(C)CC1(C)NC(=O)N(CC(=O)Nc2ccc3c(c2)OCCO3)C1=O (stereo not drawn) | inactive |
| O=C(CSc1nc(O)c(Cc2ccccc2)c(=O)[nH]1)Nc1nc2c(s1)CCCC2 | inactive |
| CCSc1nc2sc3c(c2c(=O)[nH]1)CC(C)(C)OC3 | inactive |
| CNC[C@H]1Oc2c(NC(=O)C3CCCCC3)cccc2C(=O)N([C@H](C)CO)C[C@@H]1C | inactive |
| CCCc1noc2c1/C(=N\O)CCC2 | inactive |
| Cc1cc(NC(=O)CSCc2nc(-c3cccc(Cl)c3)oc2C)no1 | inactive |
| O=C(COC(=O)c1cc(=O)[nH]c2ccccc12)NCc1cccc(Cl)c1 | inactive |
| Cc1nc(Cl)c2oc3ccccc3c2n1 | 0.158 µM (active) |
| O=C(COc1ccc([N+](=O)[O-])cc1)Nc1cccc(C(=O)Nc2ccccc2C(=O)O)c1 | inactive |

| SMILES | Potency |
| --- | --- |
| CN(C)Cc1c(O)ccc2c(=O)c(-c3ccccc3Cl)coc12 | inactive |
| COc1ccc(NC(=O)C(=O)NCC(c2ccco2)N2CCc3ccccc3C2)cc1 (stereo not drawn) | 28.2 µM (active) |
| Cc1ccccc1C(=O)Nc1ccccc1NC(=O)c1ccccc1C | inactive |
| CC(C)c1ccc(Nc2nnc(SCC(=O)c3nnc(-c4ccccc4)o3)s2)cc1 | 25.1 µM (active) |
| CCO/C=C1\C(=O)N(c2ccc(OCC)cc2)C(=O)c2ccccc21 | inactive |
| CCOC(=O)c1c(CNCc2ccccc2F)c2sc(C)cc2n1C | inactive |
| Cn1cccc1/C=C1\SC(=S)N(NC(=O)c2ccc(Cl)cc2)C1=O | inactive |
| CN1C(=O)C(CC(N)=O)N(NC(=O)c2ccc(Cl)cc2)C1=S (stereo not drawn) | inactive |
| O=C(Cc1cccs1)Nc1nnc(SCc2ccc(F)cc2)s1 | inactive |
| Cc1ccc(C(=O)NNC(=O)c2cc3cc4ccccc4nc3s2)cc1 | 22.4 µM (active) |
| COC(=O)CCC(=O)N1CCCC(CO)(Cc2ccccc2)C1 (stereo not drawn) | inactive |
| Cc1ccc(S(=O)(=O)N(Cc2ccccc2)c2ccccn2)cc1[N+](=O)[O-] | inactive |
| Cn1nnnc1SCC(=O)Nc1cccc(S(=O)(=O)N2CCCCC2)c1 | inactive |
| CCC(C)NC(=O)c1ccccc1NC(=O)c1ccccc1N(C)S(C)(=O)=O (stereo not drawn) | inactive |
| CCCCCn1c(SCCC(C)C)nc2c1c(=O)[nH]c(=O)n2C | inactive |
| O=S(=O)(Nc1cccc(-c2ccc(N3CCOCC3)nn2)c1)c1ccc(Cl)c(Cl)c1 | inactive |
| C=CCN(CC=C)S(=O)(=O)c1ccc(C(=O)Nc2nc3c(s2)CCc2ccccc2-3)cc1 | 8.91 µM (active) |
| Cc1ccc(C(C[N+](=O)[O-])c2c(C)cc3ccccn23)cc1 (stereo not drawn) | 22.4 µM (active) |
| O=C1c2ccccc2NC(c2ccccn2)N1NS(=O)(=O)c1ccccc1 (stereo not drawn) | inactive |
| COc1ccc(CSc2nnnn2-c2ccc(C(=O)O)cc2)cc1 | inactive |
| COc1ccc(-n2c(SCC(=O)NCc3cccs3)nnc2-c2ccoc2C)cc1 | inactive |

| SMILES | Potency |
| --- | --- |
| CCOCCCNC(=O)c1ccc(CS(=O)(=O)c2cccc(C(F)(F)F)c2)o1 | inactive |
| CCCCn1c(SCC(=O)N2CCCC2=O)nc2cc(S(N)(=O)=O)ccc21 | inactive |
| CNC(=S)N/N=C/c1cn(Cc2ccc(C)cc2)c2ccccc12 | inactive |
| CC(NC(=S)Nc1ccccc1)C(c1cccs1)N1CCOCC1 (stereo not drawn) | inactive |
| COC(=O)c1c(NC(=O)c2ccc(S(=O)(=O)N3CCOCC3)cc2)sc2c1CCN(C(C)C)C2 | inactive |
| CSc1ccc(S(=O)(=O)Nc2cccc(F)c2)cc1 | 0.251 µM (active) |
| Cc1cc(=O)oc(C)c1C(=O)Nc1cnc2ccccc2c1 | inactive |
| CCOC(=O)c1ccc(NC(=O)CS(=O)(=O)c2cn(CC)c3ccccc23)cc1 | inactive |
| Clc1ccc(Cl)c(Oc2ccc(Oc3nc(Cl)ccc3Cl)cc2)n1 | inactive |
| Cc1ccc(-n2c(C)cc(/C=C(\C#N)C(=O)NCC3CCCO3)c2C)cc1 (stereo not drawn) | inactive |
| O=C(NC1CCN(C(=S)NCc2ccco2)CC1)c1ccc(F)cc1 | inactive |
| Cc1ccccc1SCC(=O)OCC(=O)N1CC(=O)Nc2ccccc21 | inactive |
| CC(=O)C1C(c2cccc(Oc3ccccc3)c2)NC(=O)NC1(O)C(F)(F)F (stereo not drawn) | inactive |
| COc1ccccc1C(=O)Nc1ccc(C)c(S(=O)(=O)N2CCCCC2)c1 | inactive |
| CC(C)(C)NC(=O)NC(=O)COC(=O)Cc1c(F)cccc1Cl | inactive |
| COC(=O)C1=C(Nc2ccc(C)cc2)C=C(C)C(C(=O)OC)C1c1ccc(F)cc1 (stereo not drawn) | inactive |
| CC1(C)C2CC=C(/C=N/NC(=O)C3CC3)C1C2 (stereo not drawn) | inactive |
| O=C(CSc1nnc(-c2cccs2)n1Cc1ccccc1)N1CCc2ccccc2C1 | inactive |
| Cc1cc2ccccc2n1CCNC(=O)COc1ccc2ccccc2c1 | 10 µM (active) |
| CC[N+]1(CC)CC2=Cc3ccccc3CC2C1 (stereo not drawn) | inactive |
| N#Cc1c(NC(=O)CCCl)sc2c1CCCCC2 | inactive |
